In PubChem BioAssay AID588758 (Vanderbilt Specialized Chemistry Center, 2011):
Calls of active or inactive are those of the source.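 The calls were made as follows: active = compound cutting binding or function at one or more panel targets by over half; inactive = the rest.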

Experiment: off-target binding across receptor and transporter panel, profiling panel, selectivity assay for M4 PAM project, biochemical, Ricerca panel, percent inhibition (AID 588758)
Conditions: Ricerca radioligand binding panel, % inhibition, at 10 µM, stronger effect = higher value

Question: What does the source list for `Cc1nc2sc(C(=O)NCc3ccncc3)c(N)c2c(C)c1Cl`?
Answer: inhibition (GABA-A flunitrazepam site binding): 64%; inhibition: 79% (active); inhibition (measured here: 5-HT2B receptor binding): 74%; inhibition (measured here: 5-HT3 receptor binding): 35%; inhibition (measured here: Adenosine A3 binding): 40%; inhibition (measured here: Adrenergic beta2 binding): 36%; inhibition (measured here: GABA-B 1A binding): 25%; inhibition (measured here: Muscarinic M1 binding): 9%; inhibition (measured here: Muscarinic M2 binding): 10%; inhibition (measured here: Muscarinic M3 binding): 14%; inhibition (measured here: Norepinephrine transporter binding): 35%; inhibition (measured here: Serotonin transporter binding): 3%; inhibition (measured here: hERG channel binding): 12%
